Nrf2 ARE act: qHTS of Nrf2 Activators; AREc32 ARE-luciferase reporter (MCF7-derived line), luminescence, 24 h; Potency, µM (series often up to 46.1 µM), without a hit: at the top dose activation, hits mostly activators; 410,000 compounds, 0.31% hits; AID 624171, 2012; note: potency is the fitted concentration of half-maximal effect; % of control where 0% means no effect; nearly all actives have a fitted effect of over 65% in size
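Nrf2 activation is followed as ARE-luciferase induction in the AREc32 line after one day of compound treatment; luminescence is read with Steady-Glo.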
Nrf2 inh: Nrf2 qHTS screen for inhibitors | A549 ARE-Fluc reporter, luciferase luminescence, 18-24 h | Potency, µM (titrated, usually from 46 µM), for inactives: top-dose activity change, negative = inhibition, actives largely listed as inhibitors | 360,000 compounds, 2.1% hits | AID 504444, 2011; note: potency is the fitted concentration of half-maximal effect; % is set by controls: 0 for no effect and ±100 for the full control effect; nearly all actives have a fitted effect of over 60% in size
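A549 ARE_Fluc cells, 5000/well, 5% FBS OPTI-MEM; compounds in dose-response, 18-24 h at 37 °C/5% CO2; CellTiter-Fluor viability read (Ex 405/Em 525), then BugLite luciferase luminescence = Nrf2 activity.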
A549 tox: Nrf2 qHTS screen for inhibitors: counterscreen for cytotoxicity | A549 ARE-Fluc cells, CellTiter-Fluor viability, 18-24 h | Potency, µM (doses to about 46 µM), without a hit: at the highest dose activity change, negative = cytotoxicity, actives largely listed as inhibitors | 390,000 compounds, 0.16% hits | AID 504648, 2011; note: potency is the fitted concentration of half-maximal effect; % is set by controls: 0 for no effect and ±100 for the full control effect
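A549 ARE-Fluc cells in 5% FBS OPTI-MEM, 5000 cells/well, rested 2 h then exposed to compounds in concentration-response for 18-24 h at 37 °C. Viability by CellTiter-Fluor fluorescence (Ex 405/Em 525) after 30 min; luciferase luminescence (BugLite, 15 min, RT) read afterwards.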
Anesthetic bind: qHTS Assay for Identification of Novel General Anesthetics. 350,000 compounds, 0.074% hits. Ferritin light chain (Equus caballus), P02791. AID 485281, 2010. Potency, µM (series often up to 77.5 µM), without a hit: at the highest dose activity change, negative = displacement, usual class: inhibitors. apoferritin/1-aminoanthracene competitive binding, fluorescence; note: potency is the fitted concentration of half-maximal effect; % is set by controls: 0 for no effect and ±100 for the full control effect; nearly all actives have a fitted effect of over 20% in size
Target sequence (P02791 2-175 limits assumed): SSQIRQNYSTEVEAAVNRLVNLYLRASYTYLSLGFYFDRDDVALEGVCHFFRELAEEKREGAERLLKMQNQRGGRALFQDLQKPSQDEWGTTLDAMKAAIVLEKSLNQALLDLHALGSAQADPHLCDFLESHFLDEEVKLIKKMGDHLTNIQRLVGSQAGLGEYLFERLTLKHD
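Horse-spleen apoferritin (10 uM) was mixed with 50% saturated 1-aminoanthracene in PBS, exposed to compounds for 10 min at room temperature, and read for fluorescence (ex 380 nm, em 535 nm). Competitive displacement was fitted with a four-parameter Hill equation.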
IDH1 R132H inh: qHTS for Inhibitors of mutant isocitrate dehydrogenase 1 (IDH1): qHTS; Potency, µM (series often up to 76.6 µM), for inactives: top-dose activity change, negative = inhibition, actives largely listed as inhibitors; IDH1-R132H enzyme, NADPH consumption, diaphorase/resazurin fluorescence; 390,000 compounds, 0.093% hits; AID 602179, 2012; note: potency is the fitted concentration of half-maximal effect; % is set by controls: 0 for no effect and ±100 for the full control effect; nearly all actives have a fitted effect of over 65% in size
Target sequence (O75874 whole entry R132H, stated change not applied): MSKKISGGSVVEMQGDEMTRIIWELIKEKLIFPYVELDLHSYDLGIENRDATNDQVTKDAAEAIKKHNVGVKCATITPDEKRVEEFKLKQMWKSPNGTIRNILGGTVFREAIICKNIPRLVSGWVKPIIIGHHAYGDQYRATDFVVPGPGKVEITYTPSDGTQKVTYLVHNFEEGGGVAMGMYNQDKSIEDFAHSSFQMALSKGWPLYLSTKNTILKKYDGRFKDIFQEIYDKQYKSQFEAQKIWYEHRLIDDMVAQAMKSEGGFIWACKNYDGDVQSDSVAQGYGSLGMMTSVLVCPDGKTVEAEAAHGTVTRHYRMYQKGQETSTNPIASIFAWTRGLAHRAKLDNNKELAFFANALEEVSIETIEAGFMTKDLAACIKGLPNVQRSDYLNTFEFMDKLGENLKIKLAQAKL
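IDH1-R132H (0.5 ug/mL) preincubated 30 min with compound, then NADPH (0.016 mM) and alpha-KG (2 mM) added; 80 min at RT, pH 7.5. Remaining NADPH coupled via diaphorase/resazurin to fluorescence (540/590 nm); concentration-response curves normalized to no-enzyme control.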
Giardia kill: Small Molecules that selectively kill Giardia lamblia: qHTS. Giardia lamblia trophozoite viability. activity change, % at 7.66 µM, hits read low. 340,000 compounds, 0.15% hits; in the data active = activity change below about -80%; inconclusive = between about -30% and that limit;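 note: parasites exposed to compound for two days anaerobically before the ATP read; % is set by controls: 0 for no effect and ±100 for the full control effect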
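Luminescent ATP signal served as the viability read-out, measured 15-30 min after adding ATP detection reagent to trophozoites that had been incubated with compounds for 48 hrs at 37 deg C anaerobically at 100 cells/well.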
An asterisk follows results filed as active; ? = inconclusive; . = not tested or not shown; [ ] = dose if it differs, or a comment. The list is not random: actives were taken first. Their share in the collection is about 2.3%. Unless noted, calls come from the whole dose curve; as a rule, active = well fitted curve in the direction sought with a large enough effect; inconclusive = small, poorly fitted or top-dose-only effect, or another doubt; inactive = no such curve, though single readings can be large; an effect the other way counts as inactive or inconclusive.

SMILES | Nrf2 ARE act | Nrf2 inh | A549 tox | Anesthetic bind | IDH1 R132H inh | Giardia kill
Cc1ccc(C(=O)Nc2cccc(C(F)(F)F)c2)cc1Nc1ccccn1 | 2% | 21µM* | ? | -21% | 7% | 14
Cc1cccc(Oc2cc([N+](=O)[O-])cc3c2C(=O)Nc2ccccc2O3)c1 | 7% | 16µM* | -13% | ? | -2% | 6
CCC(C)Nc1nc(-c2cccc(OC)c2O)nc2ccccc12 (stereo unspecified) | -2% | 21µM* | ? | -17% | 4% | -14
COc1ccccc1OCC(=O)Nc1ccccc1C(=O)NCc1ccco1 | 23% | -5% | 0% | -13% | 4% | 4
CCOc1ccc(NC(=O)COC(=O)c2c[nH]c3ccccc23)cc1 | 4% | . | . | . | 5% | .
COc1ccc(S(=O)(=O)Cc2ccc(C(=O)NC3CC3)o2)cc1 | -1% | 1% | -7% | -1% | 1% | 13
CCOC(=O)c1cccc(NC(=O)C2CCCN(S(=O)(=O)c3ccc4c(c3)oc(=O)n4C)C2)c1 (stereo unspecified) | 3% | -17% | 0% | -1% | -1% | .
CC1CCCN(S(=O)(=O)c2ccc(C(=O)Nc3ccccc3-c3nc4ccccc4[nH]3)cc2)C1 (stereo unspecified) | 0% | 4% | 2% | 2% | 3% | 19
CCN(CC)c1cc(C)c2cc(NC(=O)c3ccc(Br)o3)ccc2n1 | 0% | 12µM* | ? | -5% | 9% | -10
COc1ccc(C=O)cc1COc1ccc(NC(C)=O)cc1 | . | 4% | 0% | . | . | .
CCOc1ccc(CCNC(=O)CCc2c(C)nc3cc(-c4ccccc4OC)nn3c2C)cc1 | -2% | 15µM* | -5% | 2% | -10% | .
CC(=O)c1ccc(NS(=O)(=O)c2ccc3ccccc3c2)cc1 | 0% | ? | -5% | -8% | -1% | 7
COCCNC(=O)C1(C)CCCN(Cc2ccc3ccccc3c2Br)C1 (stereo unspecified) | -1%[9.22 µM] | . | . | . | . | .
COc1ccc2[nH]c3c(N4CCC(O)(c5cccc(C(F)(F)F)c5)CC4)ncnc3c2c1 | -1% | 23µM* | ? | 9% | -3% | -10
COc1ccc(C(=O)N2CCC(C(=O)c3ccc(F)cc3)CC2)cc1 | 0% | -32% | -1% | 5% | 0% | 18
COC(=O)c1scc(C)c1NC(=O)/C=C/C(=O)O | 0% | 21% | -7% | -16% | -2% | -3
CCC[C@H](NC(=O)[C@H](CC(C)C)N(C)C(=O)CNC(=O)[C@@H](NC(=O)[C@H](Cc1ccccc1)NC(=O)[C@H](CCCCN)NC(=O)[C@@H](N)CC(=O)O)C(C)C)C(N)=O | . | . | . | 2% | . | .
COc1ccc(Cn2nnnc2CN(Cc2cc3cccc(C)c3[nH]c2=O)C2CCCC2)cc1 | 4% | ? | -15% | -6% | 1% | -3
COC(=O)c1nc(NC(=O)c2ccc(Br)cc2)n[nH]1 | 3% | -11% | 8% | -6% | 3% | 3
CN(C)c1ccc(C(CNC(=O)c2ccc(C(C)(C)C)cc2)N2CCCC2)cc1 (stereo unspecified) | 5% | . | -24% | ? | 31% | .
CCn1c(N2CCN(S(=O)(=O)c3ccccc3C(F)(F)F)CC2)nc2ccccc21 | 3% | 21µM* | -13% | -6% | -5% | 7
O=C(C1=C[C@H](C2CCCCC2)C[C@H](OCc2ccc(CO)cc2)O1)N1CCN(Cc2ccc3c(c2)OCO3)CC1 | 0% | 23µM* | ? | 33% | -15%[38.3 µM] | 5
Cc1cccc(NC(=O)C2CCN(S(=O)(=O)c3ccc4ccccc4c3)CC2)n1 | 3% | 16µM* | -14% | . | 2% | -12
COc1ccc(CN(C)C(=O)CCc2ccc(S(=O)(=O)N3CCCCCC3)cc2)c(OC)c1 | 1% | ? | -19% | . | 1% | -26
O=C(Nc1ccc(N2CCCCCC2)cc1)c1cccc(S(=O)(=O)N2CCOCC2)c1 | 0% | 16µM* | -3% | . | 9% | -1
SMILES | Nrf2 ARE act | Nrf2 inh | A549 tox | Anesthetic bind | IDH1 R132H inh | Giardia kill
CCOC(=O)c1cccc(NC(=O)c2ccc(NC(=O)C3CCCO3)cc2)c1 (stereo unspecified) | 1% | 12µM* | -29% | 2% | 0% | 21
Cc1nn(C)c(C)c1NS(=O)(=O)c1ccc(N2CCCC2=O)cc1 | 0% | 15µM* | -14% | -3% | 7% | 0
OC(c1ccccc1)c1nc(-c2cccc(C(F)(F)F)c2)cs1 (stereo unspecified) | 5% | . | . | . | . | .
NCCCNc1ncnc2ccc(-c3ccc4c(c3)OCO4)cc12 | . | 0% | -8% | . | . | .
CN(C(=O)COC(=O)c1nc(Cl)c(Cl)c(Cl)c1Cl)C1CCS(=O)(=O)C1 (stereo unspecified) | 13µM* | -24% | ? | -7% | -1% | -7
CC(OC(=O)c1ccc([N+](=O)[O-])s1)C(=O)NC1CCCCC1C (stereo unspecified) | 5% | -26% | -2% | . | -5% | -86*
Cc1cccc(C(=O)NC2(C(F)(F)F)N=C(c3ccccc3)N(C3CCCCC3)C2=O)c1 (stereo unspecified) | -2% | -3% | -2% | 0% | 1% | .
COc1ccc2nc(-c3ccc(N(C)C)cc3)sc2c1 | . | 0.33µM* | ? | 38% | . | .
CCc1ccc(CNC(=O)Cn2nc(-c3ccc(Cl)cc3)ccc2=O)cc1 | 2% | . | -5% | 16µM* | 7% | .
O=S(=O)(c1cccc(C(F)(F)F)c1)N1CCC(Oc2ccc(-n3cnnn3)cc2)CC1 | 0% | 18µM* | ? | -19% | -4% | .
CN(C)S(=O)(=O)c1ccc2[nH]cc(/C=C/c3nc4ccccc4c(=O)n3-c3ccccc3)c2c1 | 0% | 10µM* | 1%[1.84 µM] | 9% | -2% | 1
CCOc1ccccc1C(=O)NC1CCN(CC(=O)Nc2cc(OC)ccc2OC)CC1 | 0% | 23µM* | 0% | -7% | -3% | -22
COC(=O)C1=C(C)N(Cc2ccccc2)C(=S)N[C@H]1c1cccc(C(F)(F)F)c1 | 1% | 18µM* | -21% | -23% | -9% | 24
O=C(Nc1nc(-c2nc3ccccc3s2)cs1)c1ccc(S(=O)(=O)N2CCOCC2)cc1 | 3% | -3% | -16% | -20% | -2% | -10
Nc1ccc(Sc2ccc([N+](=O)[O-])cc2)cc1 | 2% | ? | -9% | 11µM* | 5% | 1

Source: PubChem BioAssay (National Center for Advancing Translational Sciences (NCATS))
